Assay [1] can be described thus: sensitizers of A549 cells to miR-34 induction, primary screen, imaging, A549 dox-inducible miR-34, nuclei and caspase counts (AID 1347080). Conditions: A549 miR-34 inducible, Hoechst nuclei count, 48 h.
Assay [2] is described as follows: survival rescue of mitochondrial mutant cells in low glucose, primary screen, MELAS cybrids, Rieske KO mouse fibroblasts, CellTiter-Glo (AID 1508586;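 active = mean z-score across replicates of 1.96 or higher in either the MELAS or the Rieske mutant cell line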;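 also: z relative to plate mean and SD of compound and empty wells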). On the technique in general: In ATP-based viability assays light output follows the ATP content of the culture.
The target of assay [3] is Mitogen-activated protein kinase 7 (Homo sapiens) (UniProt Q13164). The assay can be described thus: ERK5 transactivation activators in reporter cells, primary screen, cell-based, HTS (AID 1508626;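 active = luciferase signal above three times the same-plate solvent-only control wells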;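 also: luciferase driven by Gal4-ERK5 fusion binding five Gal4 sites before minimal TATA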). The settings on record: HeLa Gal4-ERK5 transactivation, 18 h, at 5 µM, stronger effect = higher value.
Sequence of Mitogen-activated protein kinase 7 (Homo sapiens) (Q13164 whole entry, looked up, the tested form may be a part): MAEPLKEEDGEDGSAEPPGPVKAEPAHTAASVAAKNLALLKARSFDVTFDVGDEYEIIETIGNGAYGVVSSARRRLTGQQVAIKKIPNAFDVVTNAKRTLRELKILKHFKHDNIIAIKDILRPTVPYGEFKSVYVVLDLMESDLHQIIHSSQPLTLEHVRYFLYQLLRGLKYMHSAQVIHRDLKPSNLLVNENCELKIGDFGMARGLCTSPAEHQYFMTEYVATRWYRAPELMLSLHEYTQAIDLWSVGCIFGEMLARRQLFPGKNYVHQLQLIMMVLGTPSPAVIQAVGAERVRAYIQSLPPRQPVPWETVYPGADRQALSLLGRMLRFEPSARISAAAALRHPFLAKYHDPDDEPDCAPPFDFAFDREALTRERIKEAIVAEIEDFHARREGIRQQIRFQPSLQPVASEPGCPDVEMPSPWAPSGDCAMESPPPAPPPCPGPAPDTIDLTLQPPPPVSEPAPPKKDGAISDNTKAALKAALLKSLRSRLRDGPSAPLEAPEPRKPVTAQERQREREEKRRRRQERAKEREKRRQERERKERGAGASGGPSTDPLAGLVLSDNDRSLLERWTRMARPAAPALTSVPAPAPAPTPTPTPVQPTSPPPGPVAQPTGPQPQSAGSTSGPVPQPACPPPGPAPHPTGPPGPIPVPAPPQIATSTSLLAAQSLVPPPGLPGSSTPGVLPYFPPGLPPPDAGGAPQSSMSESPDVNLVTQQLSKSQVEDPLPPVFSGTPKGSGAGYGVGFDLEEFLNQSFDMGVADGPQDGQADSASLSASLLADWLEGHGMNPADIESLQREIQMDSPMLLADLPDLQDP
For assay [4], the target named is NAD(+) hydrolase SARM1 (Homo sapiens) (UniProt Q6SZW1). The assay can be described thus: SARM1 TIR NADase inhibitors, cell lysate, NAD-Glo luminescence (AID 1508614;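 active = compound whose remaining NAD level is above about 45 nM, limit read from the data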;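 also: higher remaining NAD means stronger inhibition of SARM1 NADase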). Conditions: SAM-TIR HEK293T lysate NADase, at 1 µM, stronger effect = higher value.
Sequence of NAD(+) hydrolase SARM1 (Homo sapiens) (Q6SZW1 whole entry, looked up): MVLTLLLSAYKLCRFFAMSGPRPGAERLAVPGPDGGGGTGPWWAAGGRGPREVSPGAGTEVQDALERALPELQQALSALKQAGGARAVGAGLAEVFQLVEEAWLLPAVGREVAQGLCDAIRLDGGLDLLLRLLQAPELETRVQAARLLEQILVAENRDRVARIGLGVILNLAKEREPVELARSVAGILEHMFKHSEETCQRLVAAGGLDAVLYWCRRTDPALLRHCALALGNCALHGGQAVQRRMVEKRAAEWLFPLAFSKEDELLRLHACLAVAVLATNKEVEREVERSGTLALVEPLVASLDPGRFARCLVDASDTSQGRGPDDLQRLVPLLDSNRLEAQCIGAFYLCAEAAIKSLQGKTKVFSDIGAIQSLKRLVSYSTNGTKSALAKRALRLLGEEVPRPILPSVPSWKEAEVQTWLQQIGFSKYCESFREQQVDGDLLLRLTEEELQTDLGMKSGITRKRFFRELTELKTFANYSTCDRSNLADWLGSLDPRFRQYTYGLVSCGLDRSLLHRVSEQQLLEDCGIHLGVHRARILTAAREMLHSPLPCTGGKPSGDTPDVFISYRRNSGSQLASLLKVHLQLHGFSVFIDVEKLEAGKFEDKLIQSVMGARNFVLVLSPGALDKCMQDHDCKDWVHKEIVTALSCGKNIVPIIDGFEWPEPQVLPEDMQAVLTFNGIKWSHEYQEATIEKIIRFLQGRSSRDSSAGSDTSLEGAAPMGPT
A short description of assay [5]: viability rescue of complex I mutant cybrids, primary screen, cell-based, galactose medium, ATP luminescence (AID 1645843;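 active = z-score of at least 1.8 in each of two replicates, scored against plate mean and spread of sample wells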;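 also: positive z means more ATP and so rescue of galactose-driven cybrid death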). The settings on record: complex I mutant cybrid cells, 72 h, stronger effect = higher value.
Where [6] appears, read: stronger effect = lower value, cell number ratio, induced over uninduced.
Setting [7] is: measured here: relative caspase fold change +Dox/-Dox.
Setting [8] is: measured here: total cells with miR-34 induction, stronger effect = lower value.
The mark [9] stands for this setting: measured here: total cells without miR-34 induction.
The mark [10] stands for this setting: MELAS cybrid survival, CellTiter-Glo 48 h, stronger effect = higher value.
Where [11] appears, read: Rieske KO mouse fibroblast survival, CellTiter-Glo 72 h.

Several values for one entry are separate records, joined by “and”; a condition that tells them apart may be missing. Equal entries are not always repeated. Activity calls are given as the source filed them.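 The calls were made as follows, unless noted: active = compounds whose cell count with miR-34 switched on is under 0.7 times the count with it off; inactive = the rest.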

Take `CN1C(C)(C)CCCC1(C)C`: the fold change in assay [1] (setting [6]) was 0.888 (inactive); in assay [1] (setting [7]) it was 1. The cell count in assay [1] (setting [8]) stood at 9180; in assay [1] (setting [9]), 10300. Further, the z-score in assay [2] (setting [10]) was -0.15 (inactive); in assay [2] (setting [11]), 1.08. In addition, the luciferase signal in assay [3] was 68 AU (inactive).

Regarding `O=C(O)CCC(=O)c1ccc(-c2ccccc2)cc1`, the fold change is 0.889 (inactive) and 0.912 (inactive) and 0.859 (inactive) in assay [1] (setting [6]); 0.334 and 2.8 and 1.54 in assay [1] (setting [7]). The cell count was 8550 and 11300 and 9420 in assay [1] (setting [8]); 9620 and 12400 and 11000 in assay [1] (setting [9]). Further, the z-score in assay [2] (setting [10]) was 0.38 (inactive) and 0.679 (inactive); in assay [2] (setting [11]), 0.124 and 0.414; in assay [5], 0.975 (inactive). Further, in assay [4], the remaining NAD was 10 nM (inactive). The luciferase signal in assay [3] is 68 AU (inactive).

As for `CC(Oc1c(Cl)cccc1Cl)C1=NCCN1` (stereo not drawn), the fold change in assay [1] (setting [6]) is 0.89 (inactive) and 0.878 (inactive) and 0.898 (inactive); in assay [1] (setting [7]), 0.839 and 1.76 and 1.47. For the same compound, the cell count in assay [1] (setting [8]) is 9080 and 9420 and 9240; in assay [1] (setting [9]), 10200 and 10700 and 10300. Further, the z-score in assay [2] (setting [10]) is -0.146 (inactive) and 0.131 (inactive); in assay [2] (setting [11]) it was -0.104 and -1.04; in assay [5] it was 0.71 (inactive) and 0.175 (inactive). Besides, the remaining NAD in assay [4] is 10 nM (inactive).

Regarding `Cc1[nH]cnc1CN1CCc2c(c3ccccc3n2C)C1=O`, the figures for the fold change in assay [1] (setting [6]) and in assay [1] (setting [7]) were 0.98 (inactive) and 1.07, respectively. Also, the cell count in assay [1] (setting [8]) was determined as 9740; in assay [1] (setting [9]) it was 9940. Moreover, the z-score in assay [2] (setting [10]) was 0.685 (inactive); in assay [2] (setting [11]) it was 0.531; in assay [5] it was -0.045 (inactive).

Take `CN1CCN(c2c(F)cc3c(=O)c(C(=O)O)cn4c3c2SCC4)CC1`: the fold change in assay [1] (setting [6]) was 0.974 (inactive) and 0.992 (inactive) and 0.895 (inactive); in assay [1] (setting [7]), 0.702 and 1.33 and 0.919. Also, the cell count in assay [1] (setting [8]) was 7420 and 9770 and 9480; in assay [1] (setting [9]), 7610 and 9850 and 10600. Moreover, the z-score in assay [2] (setting [10]) is 0.206 (inactive) and 0.665 (inactive); in assay [2] (setting [11]) it was 0.617 and -0.349; in assay [5] it was -0.175 (inactive) and 0.05 (inactive). Also, in assay [4], the remaining NAD was 10 nM (inactive).

For the compound `COC(=O)N/N=C/c1c[n+]([O-])c2ccccc2[n+]1[O-]`, the fold change in assay [1] (setting [6]) was 0.833 (inactive) and 0.91 (inactive); in assay [1] (setting [7]) it was 6.83 and 1.15. For the same compound, the cell count was 10200 and 7650 in assay [1] (setting [8]); 12300 and 8400 in assay [1] (setting [9]). In addition, the z-score is 0.937 (inactive) and 0.871 (inactive) in assay [2] (setting [10]); 0.153 and -0.0791 in assay [2] (setting [11]); 0.34 (inactive) in assay [5]. Also, the remaining NAD in assay [4] was 10 nM (inactive). Further, the luciferase signal in assay [3] was 172 AU (inactive).

For the compound `C[n+]1ccccc1/C=N/O`, the fold change in assay [1] (setting [6]) was 0.951 (inactive) and 0.91 (inactive); in assay [1] (setting [7]) it was 1.53 and 0.982. Besides, the cell count in assay [1] (setting [8]) is 10700 and 9130; in assay [1] (setting [9]) it was 11200 and 10000. Further, the z-score in assay [2] (setting [10]) is 0.437 (inactive); in assay [2] (setting [11]), -0.00254; in assay [5], 0.085 (inactive). The remaining NAD in assay [4] was 10 nM (inactive). Further, the luciferase signal in assay [3] is 84 AU (inactive).

Regarding `COc1cc(N)c(Cl)cc1C(=O)NC1CCN(Cc2ccccc2)CC1`, the fold change is 0.86 (inactive) in assay [1] (setting [6]) and 0.965 in assay [1] (setting [7]). The cell count was found to be 7810 in assay [1] (setting [8]) and 9080 in assay [1] (setting [9]). Further, the z-score in assay [2] (setting [10]) is 0.473 (inactive); in assay [2] (setting [11]), 0.069. Moreover, the luciferase signal in assay [3] was 48 AU (inactive).

With `COc1cc2c3cc1Oc1cc(ccc1O)C[C@@H]1c4c(cc(OC)c(O)c4Oc4ccc(cc4)C[C@@H]3N(C)CC2)CC[N+]1(C)C`, the fold change in assay [1] (setting [6]) is 0.869 (inactive) and 0.934 (inactive); in assay [1] (setting [7]), 2.84 and 1.19. The cell count in assay [1] (setting [8]) is 11500 and 10000; in assay [1] (setting [9]), 13300 and 10700. Also, the z-score was -0.392 (inactive) in assay [2] (setting [10]), -0.225 in assay [2] (setting [11]) and 0.605 (inactive) in assay [5]. In addition, in assay [4], the remaining NAD is 10 nM (inactive). Moreover, the luciferase signal in assay [3] is 32 AU (inactive).

Source of the values: PubChem BioAssay.
